Assay results as given in PubChem BioAssay (NCATS).
Results filed as inconclusive are left out. Unmarked numbers belong to inactive results. Activity calls are given as the source filed them. Calls follow the shape of the dose curve; as a rule, active = well fitted inhibition curve with a large enough effect; inconclusive = small, poorly fitted or top-dose-only effect; inactive = flat fitted curve, though single readings scatter.

What was measured:
CRL-7250 = normal cell line; assay: Cytotoxic Profiling of Annotated Libraries Using Quantitative High-Throughput Screening (AID 1296008); conditions: Five cell lines viability, CellTiter-Glo ATP luminescence, 48-72 h; max response: hits give low values; also: potency is read from the fitted curve at half-maximal effect; as to max response: % is scaled to controls: 0 for no effect and ±100 for the full control effect
In short: (§1)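 Cells exposed to compounds for 48 or 72 hr at 37 degrees Celsius. Viability read as ATP-coupled luminescence with CellTiter-Glo after 10 min at room temperature.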

HEK293 = assay: as above; conditions: Five cell lines viability, CellTiter-Glo ATP luminescence, 48-72 h; max response: hits give low values
In short: as §1

HaCat [1] = assay: as above; conditions: Five cell lines viability, CellTiter-Glo ATP luminescence, 48-72 h; max response: hits give low values
In short: as §1

NIH3T3 = assay: as above; conditions: Five cell lines viability, CellTiter-Glo ATP luminescence, 48-72 h; max response: hits give low values
In short: as §1

HACAT [2] = assay: qHTS assay to identify novel small-molecules to repurpose for Merkel cell carcinoma treatment (AID 1296009); conditions: MCC and control cell lines, CellTiter-Glo viability, 72 h; at 44.8 µM (top of the series) unless noted
In short: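 Cells were treated for 72 hr at 37 degree celsius with compounds in 8- or 11-point dose response. Viability was read by CellTiter-Glo luminescence, normalized to no-cell (cytotoxicity) and DMSO controls.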

KB-3-1 = assay: Cytotoxic Profiling of Annotated Libraries Using Quantitative High-Throughput Screening (AID 1296008); conditions: Five cell lines viability, CellTiter-Glo ATP luminescence, 48-72 h; max response: hits give low values; also: potency is read from the fitted curve at half-maximal effect; as to max response: % is scaled to controls: 0 for no effect and ±100 for the full control effect
In short: as §1
Also: nearly all actives have a fitted effect of over 60% in size.

CC(C)c1ccccc1OC(=O)NCCc1ccc2ccccc2c1
max response (CRL-7250): -4.95%
max response (HEK293): 2.54%
max response (HaCat [1]): 3.54%
max response (NIH3T3): 3.78%

CC(=O)OC(C)(C)/C=C/C(=O)[C@](C)(O)[C@H]1C(O)C[C@@]2(C)[C@@H]3CC=C4[C@@H](C=C(O[C@@H]5O[C@H](CO)[C@@H](O)[C@H](O)[C@H]5O)C(=O)C4(C)C)[C@]3(C)C(=O)C[C@]12C (some centres undefined)
outcome (CRL-7250): inactive
max response (HEK293): -18.4%
outcome (HaCat [1]): inactive
outcome (NIH3T3): inactive
outcome (HACAT [2]): inactive [at 17.4 µM]

CCOC(=O)[C@@]1(CCCCCCOc2ccc(Cl)cc2)CO1
max response (CRL-7250): -16.7%
Potency (HEK293): 8.31 µM (active)
max response (HaCat [1]): 3.74%
max response (NIH3T3): -15.5%

CC[C@@H](Nc1c(Nc2cccc(C(=O)N(C)C)c2O)c(=O)c1=O)c1cc(C(C)C)co1
max response (CRL-7250): 4.29%
max response (HEK293): -14.3%
outcome (HaCat [1]): inactive
max response (NIH3T3): -6.94%
outcome (HACAT [2]): inactive

C=CC(=O)Nc1ccc(CN2C(=O)N(c3cc(OC)cc(OC)c3)Cc3cnc(Nc4ccc(N5CCN(C)CC5)cc4)nc32)cc1
Potency (CRL-7250): 0.411 µM (active)
Potency (HEK293): 11.6 µM (active)
Potency (HaCat [1]): 5.17 µM (active)
Potency (NIH3T3): 8.2 µM (active)

CC(C)c1cc2c(N3CCN(C4=NCC(C)(C)S4)CC3)ncnc2s1
Potency (CRL-7250): 3.66 µM (active)
Potency (HEK293): 1.3 µM (active)
outcome (HaCat [1]): inactive
max response (NIH3T3): -29.7%
outcome (HACAT [2]): inactive

CCCCCc1ccc(/C=C/C(=O)Nc2cc(Cl)ccc2C(=O)O)cc1
max response (KB-3-1): -3.71%

O=C(NCCN1CCC(n2c(=O)[nH]c3ccccc32)CC1)c1ccc2ccccc2c1
max response (CRL-7250): 1.03%
max response (HaCat [1]): -42.4%
max response (KB-3-1): -2.44%

C=CC(C)(C)c1[nH]c2ccccc2c1C[C@@H]1NC(=O)[C@H](C)NC1=O
max response (CRL-7250): -22.2%
max response (HaCat [1]): 1.83%
max response (KB-3-1): 3.23%
outcome (NIH3T3): inactive

CN(C)[C@@H]1CCc2[nH]c3ccc(NC(=O)c4ccc(F)cc4)cc3c2C1
max response (CRL-7250): -12.5%
max response (HaCat [1]): -11.8%
max response (KB-3-1): 1.75%

Cc1cnn(-c2ccccc2)c1NC(=O)COCc1ccccc1
max response (CRL-7250): -16.8%
max response (HaCat [1]): 3.62%
max response (KB-3-1): 3.83%

C=CC(=O)N1CCC[C@@H](n2nc(-c3cccc(C(=O)Nc4ccc(C(C)C)c(C)c4)c3)c3c(N)ncnc32)C1
Potency (CRL-7250): 20.6 µM (active)
Potency (HaCat [1]): 16.4 µM (active)
max response (KB-3-1): -9.98%

COc1ccc2cc3c(NC(=O)c4ccco4)nn(C)c3nc2c1
max response (CRL-7250): -20.9%
max response (HaCat [1]): -26.7%
Potency (KB-3-1): 13 µM (active)

NCCOc1cc(C(=O)Nc2cc(OCCN)c3ccccc3n2)nc(C(=O)Nc2cc(OCCN)c3ccccc3n2)c1
Potency (CRL-7250): 7.31 µM (active)
Potency (HaCat [1]): 2.63 µM (active)
Potency (KB-3-1): 16.4 µM (active)

COc1ccc(C(=O)Nc2c(Cl)cncc2Cl)cc1OC1CCCC1
max response (CRL-7250): -3.72%
max response (HaCat [1]): -24.5%
max response (KB-3-1): -14.8%
max response (NIH3T3): -4.74%

COc1cc(/C=N\NC(=O)c2ccc3c(c2)OCO3)ccc1OCc1ccccc1
max response (CRL-7250): 3.71%
max response (HaCat [1]): -3.21%
max response (KB-3-1): -9.36%
max response (NIH3T3): 0.687%

CC1=CC2/C=C(\C)CCC(O)C(=O)C(O)CC(=O)C23C(=O)NC(CC(C)C)C3C1C (centres undefined)
outcome (CRL-7250): inactive
max response (HaCat [1]): -78.4%
max response (KB-3-1): 2.51%
max response (NIH3T3): -27%

COc1cc(-c2cn(C3CCc4c(F)cccc4N(CC(F)(F)F)C3=O)nn2)ccc1-n1cnc(C)c1 (centres undefined)
max response (CRL-7250): -13.5%
max response (HaCat [1]): -32.4%
max response (KB-3-1): -16.9%

CNCc1cc(-c2ccccc2F)n(S(=O)(=O)c2cccnc2)c1
max response (CRL-7250): -3.13%
max response (HaCat [1]): -5.62%
max response (KB-3-1): -0.384%
max response (NIH3T3): 0.556%

CN1CCN(c2ccc(OC(F)(F)F)c(Nc3ncc4c(n3)-c3c(c(C(N)=O)nn3CCO)CC4)c2)CC1
max response (CRL-7250): -11.3%
Potency (HaCat [1]): 0.259 µM (active)
Potency (KB-3-1): 0.0366 µM (active)

COc1ccc(-c2c(C)nn3c(NCCN4CCOCC4)cc(C)nc23)cc1OC
max response (CRL-7250): -19%
max response (HaCat [1]): -11.4%
outcome (KB-3-1): inactive

CCOC(=O)c1cnn(-c2ccccc2)c1NC(=O)c1cc2nc(-c3ccco3)cc(C(F)(F)Cl)n2n1
max response (CRL-7250): -4.16%
max response (HaCat [1]): 3.78%
max response (KB-3-1): 6.18%

COc1ccccc1C(=O)Nc1cccc(NC(=O)c2cccc(C)c2)c1
max response (CRL-7250): -5.11%
max response (HaCat [1]): 3.09%
max response (KB-3-1): 4.14%

CC(=O)N[C@H]1[C@H](O[C@H]2CC[C@@]3(C)C(CC[C@]4(C)C3CC=C3C5CC(C)(C)CC[C@]5(C(=O)O)C(O)C[C@]34C)C2(C)C)O[C@H](CO[C@@H]2O[C@H](C)[C@H](O)[C@H](O)[C@H]2O[C@@H]2OC[C@@H](O)[C@H](O)[C@H]2O)[C@@H](O)[C@@H]1O (some centres undefined)
max response (CRL-7250): -3.47%
max response (HaCat [1]): -18.2%
max response (KB-3-1): 3.32%
